Measurements taken from PubChem BioAssay.
Activity calls are given as the source filed them.

What was measured:
[1] = small molecules captured by biotinylated probe aFSTL3 – biochemical, small-molecule microarray, fluorescence 635/667, stem cell growth factor project, primary screen (AID 1064); settings: higher = more signal;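 note: measures binding of the biotinylated anti-FSTL3 antibody to printed compounds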
[2] = binders from COS7 lysate, DM2A8 probe, primary screen, torsin A project, cell lysate, small-molecule microarray, fluorescence 635/667 (AID 1065); settings: higher = more signal, COS7 lysate expressing mutant human TOR1A
[3] = small molecules captured by biotinylated probe aFGF2 – biochemical, small-molecule microarray, fluorescence 635/667, stem cell growth factor project, primary screen (AID 1067); settings: higher = more signal;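 note: measures binding of biotinylated aFGF2 protein to printed compounds on slides; z-score merges feature fluorescence and signal-to-noise across triplicate slides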
[4] = small molecules captured by biotinylated probe aFGF10 – biochemical, small-molecule microarray, fluorescence 635/667, stem cell growth factor project, primary screen (AID 1071); settings: higher = more signal;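 note: score merges 667 nm spot intensity and signal to noise from triplicate slides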
[5] = target: Neurogenic locus notch homolog protein 2 (Homo sapiens) (UniProt Q04721); test: small molecules binding Notch2 protein – biochemical, small-molecule microarray, 635 nm fluorescence, stem cell growth factors, primary screen (AID 1073); settings: higher = more signal
Neurogenic locus notch homolog protein 2 (Homo sapiens), sequence (Q04721 whole entry, looked up, canonical isoform): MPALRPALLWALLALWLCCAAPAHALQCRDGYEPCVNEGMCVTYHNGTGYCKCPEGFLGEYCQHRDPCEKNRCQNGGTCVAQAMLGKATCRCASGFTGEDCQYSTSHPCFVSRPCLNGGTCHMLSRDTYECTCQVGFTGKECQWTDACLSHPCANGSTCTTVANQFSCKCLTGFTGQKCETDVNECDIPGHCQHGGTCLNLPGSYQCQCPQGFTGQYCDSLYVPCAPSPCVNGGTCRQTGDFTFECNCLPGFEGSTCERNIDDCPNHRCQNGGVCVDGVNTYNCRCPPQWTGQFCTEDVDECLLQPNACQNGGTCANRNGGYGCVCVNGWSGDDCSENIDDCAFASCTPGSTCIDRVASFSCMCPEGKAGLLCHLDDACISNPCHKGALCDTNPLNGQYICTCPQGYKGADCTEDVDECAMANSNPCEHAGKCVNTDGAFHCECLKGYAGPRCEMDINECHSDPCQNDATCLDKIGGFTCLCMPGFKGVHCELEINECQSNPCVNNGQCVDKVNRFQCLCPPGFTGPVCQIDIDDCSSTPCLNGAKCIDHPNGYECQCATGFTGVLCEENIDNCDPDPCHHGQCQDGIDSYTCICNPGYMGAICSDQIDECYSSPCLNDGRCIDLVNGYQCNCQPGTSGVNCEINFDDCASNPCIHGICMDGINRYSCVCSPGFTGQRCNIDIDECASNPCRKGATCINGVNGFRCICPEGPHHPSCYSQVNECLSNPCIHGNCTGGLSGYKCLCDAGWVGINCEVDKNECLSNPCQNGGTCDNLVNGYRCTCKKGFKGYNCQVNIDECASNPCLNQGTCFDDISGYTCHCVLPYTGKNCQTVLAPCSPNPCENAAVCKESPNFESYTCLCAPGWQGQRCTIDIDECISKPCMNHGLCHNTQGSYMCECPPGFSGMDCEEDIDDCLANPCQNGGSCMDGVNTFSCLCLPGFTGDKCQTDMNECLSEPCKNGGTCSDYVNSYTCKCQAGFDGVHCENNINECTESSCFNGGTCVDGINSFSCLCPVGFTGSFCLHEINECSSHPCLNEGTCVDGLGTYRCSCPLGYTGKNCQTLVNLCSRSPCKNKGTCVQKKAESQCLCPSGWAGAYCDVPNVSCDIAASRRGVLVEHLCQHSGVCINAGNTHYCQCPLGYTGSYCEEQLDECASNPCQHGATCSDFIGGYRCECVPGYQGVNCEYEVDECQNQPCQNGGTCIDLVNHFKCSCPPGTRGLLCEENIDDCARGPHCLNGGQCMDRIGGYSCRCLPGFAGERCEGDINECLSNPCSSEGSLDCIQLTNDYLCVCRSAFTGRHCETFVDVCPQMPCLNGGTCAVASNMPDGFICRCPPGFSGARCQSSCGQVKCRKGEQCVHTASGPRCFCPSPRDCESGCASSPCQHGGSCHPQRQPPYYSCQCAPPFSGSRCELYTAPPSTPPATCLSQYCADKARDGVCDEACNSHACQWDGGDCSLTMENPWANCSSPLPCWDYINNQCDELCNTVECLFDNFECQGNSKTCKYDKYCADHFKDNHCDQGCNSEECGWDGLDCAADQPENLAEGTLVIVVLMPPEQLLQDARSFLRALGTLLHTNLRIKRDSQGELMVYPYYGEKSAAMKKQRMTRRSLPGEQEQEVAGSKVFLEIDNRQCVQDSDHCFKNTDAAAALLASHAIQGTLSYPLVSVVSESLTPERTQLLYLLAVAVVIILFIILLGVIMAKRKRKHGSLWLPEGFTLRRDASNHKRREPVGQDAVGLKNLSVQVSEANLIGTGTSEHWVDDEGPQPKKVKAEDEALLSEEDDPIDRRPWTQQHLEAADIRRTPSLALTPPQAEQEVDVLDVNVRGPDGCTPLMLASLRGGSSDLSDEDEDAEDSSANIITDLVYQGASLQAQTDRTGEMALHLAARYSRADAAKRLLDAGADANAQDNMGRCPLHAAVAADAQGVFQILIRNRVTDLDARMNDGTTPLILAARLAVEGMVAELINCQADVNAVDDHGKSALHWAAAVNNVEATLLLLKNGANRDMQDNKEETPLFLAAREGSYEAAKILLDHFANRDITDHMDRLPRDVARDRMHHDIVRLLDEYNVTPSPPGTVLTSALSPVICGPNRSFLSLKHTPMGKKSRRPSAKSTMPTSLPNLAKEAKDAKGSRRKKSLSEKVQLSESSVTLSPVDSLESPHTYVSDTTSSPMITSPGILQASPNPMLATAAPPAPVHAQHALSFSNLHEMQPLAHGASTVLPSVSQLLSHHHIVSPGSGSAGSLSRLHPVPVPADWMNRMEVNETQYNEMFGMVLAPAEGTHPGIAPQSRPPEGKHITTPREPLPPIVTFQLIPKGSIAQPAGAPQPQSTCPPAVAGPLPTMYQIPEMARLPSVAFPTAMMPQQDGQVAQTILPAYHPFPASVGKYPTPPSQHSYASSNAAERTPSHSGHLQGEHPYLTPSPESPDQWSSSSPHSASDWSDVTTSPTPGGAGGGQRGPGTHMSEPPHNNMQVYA

[6] = target: Pro-neuregulin-1, membrane-bound isoform (Homo sapiens) (UniProt Q02297); test: small molecules binding neuregulin-1 protein – biochemical, small-molecule microarray, fluorescence 635/667, psychiatric disease protein project, primary screen (AID 1075); settings: NRG1 binding, 635 nm fluorescence, higher = more signal;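 note: score combines 667 nm spot fluorescence with signal to noise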
Pro-neuregulin-1, membrane-bound isoform (Homo sapiens), sequence (Q02297 whole entry, looked up, the tested form may be a part, canonical isoform): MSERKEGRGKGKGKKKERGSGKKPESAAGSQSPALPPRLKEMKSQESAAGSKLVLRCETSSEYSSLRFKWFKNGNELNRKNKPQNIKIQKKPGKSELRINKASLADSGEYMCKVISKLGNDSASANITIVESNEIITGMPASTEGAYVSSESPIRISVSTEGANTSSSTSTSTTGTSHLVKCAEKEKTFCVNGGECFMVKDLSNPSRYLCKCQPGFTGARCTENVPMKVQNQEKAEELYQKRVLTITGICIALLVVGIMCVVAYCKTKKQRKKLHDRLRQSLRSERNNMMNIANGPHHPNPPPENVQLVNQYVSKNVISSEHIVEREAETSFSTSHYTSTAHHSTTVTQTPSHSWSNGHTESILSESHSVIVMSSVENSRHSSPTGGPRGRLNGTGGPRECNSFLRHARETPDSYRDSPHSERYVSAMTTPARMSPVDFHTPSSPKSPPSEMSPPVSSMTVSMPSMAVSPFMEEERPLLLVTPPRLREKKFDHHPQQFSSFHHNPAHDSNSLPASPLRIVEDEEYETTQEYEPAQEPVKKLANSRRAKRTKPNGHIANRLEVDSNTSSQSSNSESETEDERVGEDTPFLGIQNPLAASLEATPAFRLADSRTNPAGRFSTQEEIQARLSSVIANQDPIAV

[7] = tested on: Neuregulin-1 EGF-like domain; test: small molecules binding NRG1 EGF domain – biochemical, small-molecule microarray, 635 nm fluorescence, primary screen (AID 1081); settings: higher = more signal;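 note: binding of the protein to compounds printed on small-molecule microarray slides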
[8] = FRG1 expression reporter modulators in myotubes – cell-based, C2C12 myotubes, firefly/Renilla luciferase, luminescence, FRG1 inhibition for FSHD, primary screen (AID 1084); settings: FRG1 promoter luciferase, higher = more signal, called active from +8 up or from −8 down
[9] = small molecules captured by biotinylated probe aFST – biochemical, small-molecule microarray, fluorescence 635/667, stem cell growth factor project, primary screen (AID 1086); settings: higher = more signal;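 note: score merges 667 nm fluorescence with signal-to-noise of each printed compound spot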
[10] = binders of probe aHhip on microarray, primary screen, stem cell growth factor project, biochemical, small-molecule microarray, fluorescence 635/667 (AID 1087); settings: higher = more signal;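 note: score merges spot fluorescence at 667nm with spot signal to noise ratio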
[11] = tested on: PRMT1 (protein arginine N-methyltransferase 1); test: small molecules binding arginine methyltransferase PRMT1 – biochemical, small-molecule microarray, 635 nm fluorescence, primary screen (AID 1088); settings: higher = more signal;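 note: binding of Prmt1 protein to compounds spotted on small-molecule microarray slides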
[12] = growth effects on S. cerevisiae YJM789 – YJM789 clinical isolate, OD600, 24 h, basal, primary screen (AID 1089); settings: higher = more signal, called active from +8 up or from −8 down;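 note: growth of clinical yeast isolate S. cerevisiae YJM 789 seeded 1000 cells per well; test concentration not given here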
[13] = S. pombe growth modifiers, basal conditions – strain 972, OD600, 24 h, no modulator, primary screen (AID 1090);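 note: basal condition with compound alone and no growth modifier present; test concentration not given here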; settings: S. pombe 972 growth, higher = more signal, called active from +8 up or from −8 down
[14] = budding yeast growth modifiers under rapamycin – strain BY4716, OD600, 96 h, primary screen (AID 1091); note: test concentration not given here; settings: S. cerevisiae BY4716 + rapamycin, higher = more signal, called active from +8 up or from −8 down
[15] = target: Torsin-1A-interacting protein 2 (Homo sapiens) (UniProt Q8NFQ8); test: small molecules binding lysate-expressed LULL1 – cell lysate, human LULL1 lysate, 635/667 nm fluorescence, primary screen (AID 1092); settings: small-molecule microarray, hLULL1 lysate binding, 635 nm fluorescence; higher = more signal;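 note: probe is lysate of COS7 cells overexpressing human LULL1; score merges per-feature 667 nm fluorescence with signal-to-noise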
Torsin-1A-interacting protein 2 (Homo sapiens), sequence (Q8NFQ8 whole entry, looked up): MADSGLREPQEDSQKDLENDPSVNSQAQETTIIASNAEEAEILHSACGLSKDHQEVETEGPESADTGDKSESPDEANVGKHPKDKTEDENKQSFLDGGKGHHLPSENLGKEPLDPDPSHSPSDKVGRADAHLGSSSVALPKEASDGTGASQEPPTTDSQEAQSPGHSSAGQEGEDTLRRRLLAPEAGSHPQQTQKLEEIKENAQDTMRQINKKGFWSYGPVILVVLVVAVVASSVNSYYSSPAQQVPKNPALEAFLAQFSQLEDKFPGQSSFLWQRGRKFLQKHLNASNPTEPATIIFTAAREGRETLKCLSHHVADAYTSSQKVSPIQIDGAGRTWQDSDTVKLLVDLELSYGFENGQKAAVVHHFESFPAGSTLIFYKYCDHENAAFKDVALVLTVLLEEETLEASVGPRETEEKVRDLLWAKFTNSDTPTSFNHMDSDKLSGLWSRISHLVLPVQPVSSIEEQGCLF

[16] = optical density change of DRC41 E. coli – strain DRC41, OD650, 24 h, E. coli filamentation project, primary screen (AID 1093);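 note: MC1000 strain lacking acrAB efflux and sulA so SOS filamentation is blocked; test concentration not given here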; settings: E. coli DRC41 growth, higher = more signal, called active from +8 up or from −8 down
[17] = probe aLefty2 binding to arrayed compounds – biochemical, biotinylated probe, 635/667 nm fluorescence, primary screen (AID 1094); settings: small-molecule microarray, higher = more signal;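 note: score merges spot fluorescence near 667 nm with spot signal-to-noise ratio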
[18] = tested on: Noggin (protein binding on small-molecule microarray); test: small molecules binding Noggin protein – biochemical, 635/667 nm fluorescence, primary screen (AID 1095); settings: 635 nm fluorescence, higher = more signal;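 note: score merges 667 nm feature fluorescence with signal to noise over triplicate slides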
[19] = target: Neurogenic locus notch homolog protein 3 (Homo sapiens) (UniProt Q9UM47); test: small molecules binding NOTCH3 protein – biochemical, 635/667 nm fluorescence, primary screen (AID 1096); settings: small-molecule microarray, 635 nm fluorescence, higher = more signal
[20] = probe aEGFR binding to arrayed compounds – biochemical, biotinylated probe, 635/667 nm fluorescence, primary screen (AID 1097); settings: small-molecule microarray, higher = more signal;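 note: probe is a biotinylated anti-EGFR antibody binding compounds printed on slides; score combines fluorescence near 667 nm and signal to noise of each spot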

Compound	composite z-score [1]	composite z-score [2]	composite z-score [3]	composite z-score [4]	composite z-score [5]	composite z-score [6]	composite z-score [7]	z-score [8]	composite z-score [9]	composite z-score [10]	composite z-score [11]	z-score [12]	z-score [13]	z-score [14]	composite z-score [15]	z-score [16]	composite z-score [17]	composite z-score [18]	composite z-score [19]	composite z-score [20]
CCCCCCCCCCC(O)C1C=CC2C(=O)N(C)C(=O)C2N1NC(=O)OC(C)(C)C (stereo not given)	-0.318	-0.127	-0.0272	-0.293	0.228	1.03	0.465	-0.218 (inactive)	0.0478	-0.212	0.76	0.258 (inactive)	-16.5 (active)	-1.97 (inactive)	2.18	-2.14 (inactive)	-0.0725	-0.765	0.0249	-0.128
CCOc1cc(C(O)C2C=CC3C(=O)N(C)C(=O)C3N2Nc2ccccc2)ccc1O (stereo not given)	-0.329	0.101	0.0827	0.305	1.46	1.78	1.49	0.55 (inactive)	0.472	0.24	1.13	0.921 (inactive)	1.23 (inactive)	1.97 (inactive)	1.84	-0.0866 (inactive)	0.0258	-0.386	0.679	0.0439
O=c1n(-c2ccccc2)c(=O)n2n1CC(COc1ccccc1)=C([C@H](O)CCc1ccccc1)[C@@H]2CO	-0.333	-0.0765	-0.141	0.265	0.094	-0.153	0.0463	-2.53 (inactive)	0.0915	-0.318	0.17	-1.33 (inactive)	-1.79 (inactive)	-0.868 (inactive)	-0.173	2.68 (inactive)	-0.153	0.701	-0.196	-0.08
CC(C)N1C(=O)C[C@@](C(=O)NCCCN(C)C)(c2ccc([N+](=O)[O-])cc2)[C@H]1c1ccc(CO)cc1	-0.153	-0.351	-0.0328	0.589	-0.072	0.454	-0.412	-0.0382 (inactive)	0.27	-0.409	-0.139	-0.768 (inactive)	-1.42 (inactive)	-0.525 (inactive)	0.349	-1.41 (inactive)	-0.0221	-0.131	-0.233	-0.124
NCCCCCNC(=O)[C@@H]1C[C@@H]2C(=O)NCC(=O)N2[C@@H]1c1cccc(OCCO)c1	-0.144	0.45	0.108	0.773	0.756	0.889	1.34	0.0981 (inactive)	0.417	0.151	1.44	-0.0012 (inactive)	-0.926 (inactive)	0.267 (inactive)	1.32	2.01 (inactive)	0.086	1.35	0.712	-0.0158
C=CC[C@]1(C(=O)NCCN2CCOCC2)N=C(c2ccc(OCCCO)cc2)O[C@H]1c1ccccc1CN=[N+]=[N-]	0.442	1.46	-0.0078	0.333	0.837	0.849	1.23	1.81 (inactive)	0.171	0.0338	1.4	-0.0011 (inactive)	-1.77 (inactive)	-0.744 (inactive)	1.64	1.23 (inactive)	0.298	0.641	-1.35	0.159
COC(=O)c1nc2oc1CC[C@@H](CO)NC(=O)N(C)Cc1cnnn1C[C@H](Cc1ccccc1)NC2=O	-0.195	-0.328	-0.062	-0.135	-0.444	0.243	0.434	-0.988 (inactive)	-1.08	-0.314	0.0909	-1.04 (inactive)	0.127 (inactive)	-0.335 (inactive)	0.715	1.27 (inactive)	-0.331	0.419	-0.139	-0.287
O=C(CS)NCCCCCCNC(=O)[C@H]1C[C@H]2C(=O)N[C@@H](Cc3ccccc3)C(=O)N2[C@H]1c1ccc(O)cc1	-0.361	0.375	-0.132	0.836	0.51	1.34	1.36	0.234 (inactive)	-0.571	-0.928	1.53	0.407 (inactive)	1.1 (inactive)	1.12 (inactive)	1.91	-0.0352 (inactive)	-0.316	0.405	0.635	-0.105
Cc1ccc(S[C@]2(C(=O)NCCCN(C)C)CC(=O)N(C3CCCCC3)[C@@H]2c2ccc(CO)cc2)cc1	0.655	-1.19	-0.0885	-0.418	-0.503	1.43	0.98	-0.404 (inactive)	-0.249	-0.132	-0.0316	-0.96 (inactive)	-2.22 (inactive)	-0.655 (inactive)	0.555	0.457 (inactive)	0.0321	-0.561	-0.662	-0.106
COc1ccc([Si](C)(C)[C@@H]2[C@@H](CC(=O)N3Cc4ccccc4C[C@H]3CO)O[C@]3(C(=O)N(C)c4ccccc43)[C@H]2C)cc1	0.279	0.56	0.0331	0.686	0.356	0.969	1.22	-4.24 (inactive)	0.714	0.202	1.53	-0.912 (inactive)	0.256 (inactive)	1.86 (inactive)	1.83	-0.0789 (inactive)	0.279	1.84	1.11	-0.0052
